Data published in PubChem BioAssay AID504332 (National Center for Advancing Translational Sciences (NCATS), 2011).
About 31,000 (8.9%) of roughly 350,000 compounds were called active. Inconclusive results (about 15%) are left out. The call rests on the fitted dose curve; in most records, active means well fitted inhibition curve with a large enough effect; inconclusive means small, poorly fitted or top-dose-only effect; inactive means no such curve, though single readings can be large or run the other way. Only a selection was taken, and actives are over-represented in it overall.

Target: Histone-lysine N-methyltransferase EHMT2 (Homo sapiens) (UniProt Q96KQ7)
Test: qHTS Assay for Inhibitors of Histone Lysine Methyltransferase G9a; further: nearly all actives have a fitted effect of over 75% in size
Conditions: G9a H3K9 monomethylation, AlphaScreen, 2 h; series mostly up to 59 µM; activity, negative = inhibition: at the top concentration
How it was run: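 Chemiluminescent proximity detection of H3K9 monomethylation, read after 10 min bead incubation in the dark. Reaction: 20 nM G9a, 500 nM biotin-H3K9 peptide, 20 uM SAM cofactor, 2 h, room temperature, following 15 min enzyme-compound preincubation.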
On the % scale 0 is the no-effect control and ±100 the full control effect; potency means the concentration at half of the fitted maximal effect.

Sequence of Histone-lysine N-methyltransferase EHMT2 (Homo sapiens) (Q96KQ7 913-1193 limits assumed): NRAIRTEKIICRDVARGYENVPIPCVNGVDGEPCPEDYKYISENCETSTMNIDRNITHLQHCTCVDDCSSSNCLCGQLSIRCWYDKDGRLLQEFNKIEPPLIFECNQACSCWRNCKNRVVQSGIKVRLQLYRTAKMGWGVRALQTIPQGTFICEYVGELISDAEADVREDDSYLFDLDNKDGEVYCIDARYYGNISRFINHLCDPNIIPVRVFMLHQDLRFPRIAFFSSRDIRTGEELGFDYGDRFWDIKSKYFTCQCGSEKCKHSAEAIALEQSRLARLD

activity, negative = inhibition, inactive:
COC(=O)C1(C)NC(c2ccc(C)cc2)C2C(=O)N(c3ccc(F)cc3)C(=O)C21 (centres undefined) 7.54% [at 102 µM], Cc1ccc(SCC(=O)Nc2ccc3oc(-c4ccccc4F)nc3c2)cc1 6.8%, COc1cccc2c1cc1c(=O)n(CC(=O)N3CCN(c4cccc(Cl)c4)CC3)nc(C)n12 0.803%, Cc1csc(NC(=O)C2=COCCO2)n1 2.32% [at 102 µM], Cc1ccc(S(=O)(=O)NCCN2CCOCC2)cc1C -19.4% [at 12.7 µM], COc1cnc(-c2ccccn2)nc1Oc1ccc(C(C)(C)C)cc1 16.9% [at 102 µM], COc1ccc(Cl)cc1C(=O)NCC#N -0.132% [at 12.7 µM], Oc1ccc2nc(Cc3ccccc3)[nH]c2c1 -45.3% [at 12.7 µM], CCOc1ccc(S(=O)(=O)c2cn(Cc3ccccc3)c3ccc(OCC)cc3c2=O)cc1 4.03%, Cc1nn(CC(=O)NCCc2ccccc2)c(=O)c2c1sc1ccccc12 -28.2%, O=C(CN1C(=O)CCn2nc(-c3ccccc3)cc21)NCc1ccccc1 -6.9%, COc1ccc(N(Cc2ccccc2)S(=O)(=O)c2cccc(C(=O)O)c2)cc1 -2.97%, COc1ccc(-c2noc(CCC(=O)N(C)c3ccccc3C)n2)cc1 7.21%, COc1ccc(OCCCC(=O)OC(C)C(=O)Nc2ccccc2[N+](=O)[O-])cc1 (centres undefined) -1.74% [at 2.33 µM], C=CCOc1ccc(/C=C/C(=O)OC(C)C(=O)Nc2ccc(NC(C)=O)cc2)cc1 (centres undefined) -0.879% [at 102 µM], COC(=O)c1ccc(OC)c(Cn2c(=O)n(Cc3ccccc3)c(=O)c3c2c2cc(OC)ccc2n3C)c1 3.08%, Cc1cccc(NC(=S)NCCc2ccc(Cl)cc2)c1C -4.68% [at 102 µM], CC(C)=C1C2CCC1C1C(=O)N(NC(=O)c3ccco3)C(=O)C21 (centres undefined) 6.86% [at 102 µM], O=C(CCCCO)c1ccc(O)c(Cl)c1 1.29% [at 2.33 µM], C=CCOc1ccccc1/C=N/NC(=O)Cc1ccccc1 -1.48% [at 0.501 µM], COc1cccc(NC(=O)CN(C)C(=O)c2ccccc2CCc2ccccc2)c1 3.17% [at 12.7 µM], NC(=O)c1ccsc1NC(=O)COC(=O)Cc1n[nH]c(=O)c2ccccc12 1.16% [at 0.501 µM], CC1CC(=O)Nc2ccccc2N1C(=O)COc1ccc2cc(Br)ccc2c1 (centres undefined) -5.57% [at 2.33 µM], Nc1nnnn1/N=C/c1cc([N+](=O)[O-])ccc1O -3.14% [at 102 µM], Cc1ccc(NC(=S)N(Cc2ccco2)C(C)c2cccs2)cc1 (centres undefined) 18.1%, C[C@@H]1O[C@@H](OC[C@H]2O[C@@H](Oc3c(-c4ccc(O)cc4)oc4cc(O)cc(O)c4c3=O)[C@H](O)[C@@H](O)[C@@H]2O)[C@H](O)[C@H](O)[C@H]1O 4.77% [at 12.7 µM], CC(=O)c1cccc(NC(=O)C2COc3ccccc3O2)c1 (centres undefined) 19.1% [at 102 µM], COc1ccccc1Nc1ncc(C(C)=O)c(C)n1 20.8% [at 102 µM], C=CCNc1nnc(C)c2ccccc12 -0.456% [at 102 µM], Cn1cnc([N+](=O)[O-])c1Sc1n[nH]c(N)n1 0.592% [at 102 µM], COc1ccccc1-c1oc2ccccc2c1C#CCCCCO 7.94% [at 0.501 µM], COc1ccc(S(=O)(=O)N2CCCCC2)cc1NC(=O)C1CC(=O)N(c2ccc3c(c2)OCCO3)C1 (centres undefined) -34.3% [at 102 µM], O=C(C1CCCO1)N1CCC(c2nc3ccccc3[nH]2)CC1 (centres undefined) -28.9% [at 12.7 µM], COc1ccc(S(=O)(=O)Nc2ccc3cn[nH]c3c2)cc1[N+](=O)[O-] -20.9% [at 12.7 µM], COc1cccc(C(=O)c2sc3nc(-c4ccccc4)cc(C(F)(F)F)c3c2N)c1 71%, O=C(Nc1nnc(SCc2c(Cl)cccc2Cl)s1)C1CCCO1 (centres undefined) 47.8% [at 12.7 µM], Cc1ccc2c(c1)N(C(=O)Nc1ccc(Br)cc1F)CCO2 -22.5%, COc1cc2nc(SCC(=O)Nc3ccccc3F)n3nc(-c4ccccc4)nc3c2cc1OC -29.1%, CC(=O)Nc1ccc(NC(=O)C(NS(=O)(=O)c2ccc3c(c2)OCCO3)C(C)C)cc1 (centres undefined) 15.5% [at 12.7 µM], Cc1ccc(S(=O)(=O)N(C)CC(=O)NCC(c2ccc(F)cc2)N2CCOCC2)cc1 (centres undefined) 19.1% [at 12.7 µM], O=C(COc1ccccc1F)Nc1ccc(C(=O)OCc2cc(=O)n3nc(C4CC4)sc3n2)cc1 7.25%, CCOc1cc(C2c3c(-c4ccc(Br)cc4)n[nH]c3C(=O)N2c2ccc(Cl)cc2)ccc1O (centres undefined) -2.85%, O=C(O)c1ccc(/C=N/NC(=O)c2ccc(Br)cc2)cc1 13.6%, O=C(OCC(=O)N1CCc2ccccc21)C1CCCN1S(=O)(=O)c1ccc(Cl)cc1 (centres undefined) 0.8% [at 2.33 µM], Cc1ccccc1N1CC(C(=O)Nc2ccc3c(c2)OCO3)CC1=O (centres undefined) 9.33% [at 102 µM], COc1cc(OC)c(N(C)C(=O)c2cc3c(=O)oc4ccccc4c3s2)cc1Cl 3.37%, Nc1nc(SCC(=O)Nc2ccc(Cl)cc2C(F)(F)F)n[nH]1 -3.97% [at 102 µM], O=C(c1cccs1)N1CCN(C(=O)N2CCOCC2)CC1 24.4%

Potency, active:
Cc1ccc2c(CSc3nncs3)cc(=O)oc2c1 50.1 µM, CC1=CC2=NC(=O)/C(=C/c3coc4ccccc4c3=O)C(=N)N2O1 44.7 µM, COc1ccc(CNC(=O)c2ccc(NC(=O)N3CC4CCCN4c4ccccc43)cc2)cc1 (centres undefined) 7.08 µM, CC1CCCCC1NC(=O)CSc1nnc(-c2ccncc2)n1CCCN(C)C (centres undefined) 3.98 µM, CC1(C)CC(=O)c2cnc3nc4ccccc4n3c2C1 17.8 µM, N#Cc1c(-c2ccccc2)cc(-c2ccccc2)nc1SCC(=O)O 11.2 µM, CC1CCC2CCCCC2N1C(=O)c1cc([N+](=O)[O-])cc([N+](=O)[O-])c1 (centres undefined) 44.7 µM, O=C(/C=C\NCC(=O)c1ccccc1)c1ccccc1 6.31 µM, CCOC(=O)c1oc2c(CN3CCN(CCO)CC3)c(O)c(CC)cc2c(=O)c1-c1nc2ccccc2s1 17.8 µM, O=C(N/N=C/c1cccc(Br)c1)c1ccc(N2CCCC2=O)cc1 79.4 µM, CCN1CCN(c2ccc(S(=O)(=O)N3CCCCC3)cc2NC(=O)c2cccc(NC(C)=O)c2)CC1 50.1 µM
